This note sets out measurements from PMC4081100, “A DNA-binding-site landscape and regulatory network analysis for NAC transcription factors in Arabidopsis thaliana”.

What all share (assay): universal protein binding microarray (PBM); transcription factors of Arabidopsis thaliana; high values mean tight binding
The target of one experiment is T1, GST-ANAC092(1-176) (Arabidopsis thaliana, UniProt Q9FKA0 1-176).
T1 sequence: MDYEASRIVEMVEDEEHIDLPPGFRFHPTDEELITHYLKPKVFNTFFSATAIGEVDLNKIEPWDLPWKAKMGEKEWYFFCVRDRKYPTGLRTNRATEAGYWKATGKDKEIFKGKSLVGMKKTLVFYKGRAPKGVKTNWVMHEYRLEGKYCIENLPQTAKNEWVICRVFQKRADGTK
The note with it: protein: recombinant; tags: GST; chain copies: 2; dsDNA, one strand shown. The essentials:
(§1)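 Binding is expressed as the normalised enrichment score (E-score). Proteins carrying a GST tag, whether NAC-domain, full-length or DNA-binding-domain forms, were induced in cells, and zinc acetate was added for zinc-finger proteins. After purification on glutathione–Sepharose 4B and quantification by A280 or anti-GST western blot, each was applied in duplicate at 200 to 500 nM final to custom all-10-mer Agilent 4 × 180K arrays made double-stranded by primer extension. Gapped and ungapped 8-mers were scored.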

The target in another experiment is GST-NTL6(1-168) (Arabidopsis thaliana, UniProt Q9SCK6 1-168). The following applies: protein: recombinant; tags: GST; chain copies: 2; dsDNA, one strand shown. The essentials:
as §1

In a further experiment the target is T2, GST-ANAC019 NAC domain (Arabidopsis thaliana, UniProt Q9C932 14-162).
T2 sequence: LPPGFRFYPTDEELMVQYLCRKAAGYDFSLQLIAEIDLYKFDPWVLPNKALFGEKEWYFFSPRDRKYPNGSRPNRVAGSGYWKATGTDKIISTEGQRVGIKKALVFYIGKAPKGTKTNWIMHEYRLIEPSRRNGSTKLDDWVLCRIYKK
The note with it: protein: recombinant; tags: GST; chain copies: 2; dsDNA, one strand shown. The essentials:
as §1

A further experiment concerns the target T3, GST-ANAC055(1-171) (Arabidopsis thaliana, UniProt Q9LDY8 1-171).
T3 sequence: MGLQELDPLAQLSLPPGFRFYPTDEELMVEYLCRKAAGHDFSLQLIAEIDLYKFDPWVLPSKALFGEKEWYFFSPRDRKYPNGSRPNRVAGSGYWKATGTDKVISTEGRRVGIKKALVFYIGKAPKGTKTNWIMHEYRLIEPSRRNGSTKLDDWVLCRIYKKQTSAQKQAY
The note with it: protein: recombinant; tags: GST; chain copies: 2; dsDNA, one strand shown. The essentials:
as §1

The next experiment addresses T4, GST-ATAF1 NAC domain (Arabidopsis thaliana, UniProt Q39013 7-158).
T4 sequence: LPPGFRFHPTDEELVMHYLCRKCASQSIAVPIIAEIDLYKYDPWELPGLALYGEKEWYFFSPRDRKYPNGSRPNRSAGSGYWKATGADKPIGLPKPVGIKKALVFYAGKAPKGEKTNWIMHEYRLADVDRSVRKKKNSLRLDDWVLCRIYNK
The note with it: protein: recombinant; tags: GST; chain copies: 2; dsDNA, one strand shown. The essentials:
as §1

In experiment [1] the target is T5, GST-ANAC092(1-285) full length (Arabidopsis thaliana, UniProt Q9FKA0 1-285).
T5 sequence: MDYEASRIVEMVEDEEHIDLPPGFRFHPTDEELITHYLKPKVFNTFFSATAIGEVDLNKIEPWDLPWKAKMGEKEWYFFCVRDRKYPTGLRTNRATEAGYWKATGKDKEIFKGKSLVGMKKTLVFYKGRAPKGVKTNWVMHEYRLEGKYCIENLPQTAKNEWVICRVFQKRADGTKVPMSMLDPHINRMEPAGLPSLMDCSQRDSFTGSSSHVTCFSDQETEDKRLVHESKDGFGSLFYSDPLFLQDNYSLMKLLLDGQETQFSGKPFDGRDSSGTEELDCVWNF
The note with it: protein: recombinant; tags: GST; chain copies: 2; dsDNA, one strand shown. The essentials: as §1

For a further experiment, the target named is T6, GST-NAP(1-166) (Arabidopsis thaliana, UniProt O49255 1-166).
T6 sequence: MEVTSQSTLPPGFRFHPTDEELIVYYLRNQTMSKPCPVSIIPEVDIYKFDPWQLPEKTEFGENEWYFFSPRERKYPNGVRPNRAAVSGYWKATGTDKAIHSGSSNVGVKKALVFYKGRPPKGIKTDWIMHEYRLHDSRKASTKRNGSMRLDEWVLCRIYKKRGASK
The following applies: protein: recombinant; tags: GST; chain copies: 2; dsDNA, one strand shown. The essentials:
as §1

Another experiment concerns the target T7, GST-NST2(1-184) (Arabidopsis thaliana, UniProt Q9M274 1-184).
T7 sequence: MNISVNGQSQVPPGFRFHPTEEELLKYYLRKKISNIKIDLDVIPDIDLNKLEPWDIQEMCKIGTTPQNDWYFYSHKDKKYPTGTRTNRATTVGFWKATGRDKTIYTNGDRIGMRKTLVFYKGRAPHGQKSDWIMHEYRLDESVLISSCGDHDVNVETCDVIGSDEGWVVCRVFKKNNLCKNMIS
The note with it: protein: recombinant; tags: GST; chain copies: 2; dsDNA, one strand shown. The essentials:
as §1

The target of the next experiment is T8, GST-SND1(1-203) (Arabidopsis thaliana, UniProt Q9LPI7 1-203).
T8 sequence: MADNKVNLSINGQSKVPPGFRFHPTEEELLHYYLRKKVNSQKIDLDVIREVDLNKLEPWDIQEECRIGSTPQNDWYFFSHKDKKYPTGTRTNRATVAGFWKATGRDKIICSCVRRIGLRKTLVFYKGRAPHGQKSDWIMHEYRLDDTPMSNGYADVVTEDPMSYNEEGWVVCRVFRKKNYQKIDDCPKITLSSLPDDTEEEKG
The note with it: protein: recombinant; tags: GST; chain copies: 2; dsDNA, one strand shown. The essentials: as §1

A further experiment deals with T9, GST-VND3 NAC domain (Arabidopsis thaliana, UniProt Q9FH59 12-162).
T9 sequence: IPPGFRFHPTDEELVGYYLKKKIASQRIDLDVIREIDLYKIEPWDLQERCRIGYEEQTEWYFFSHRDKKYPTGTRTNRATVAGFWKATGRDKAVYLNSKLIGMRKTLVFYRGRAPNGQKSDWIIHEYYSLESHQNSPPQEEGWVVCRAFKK
The following applies: protein: recombinant; tags: GST; chain copies: 2; dsDNA, one strand shown. The essentials:
as §1

A further experiment deals with T10, GST-VND7 NAC domain (Arabidopsis thaliana, UniProt Q9C8W9 9-158).
T10 sequence: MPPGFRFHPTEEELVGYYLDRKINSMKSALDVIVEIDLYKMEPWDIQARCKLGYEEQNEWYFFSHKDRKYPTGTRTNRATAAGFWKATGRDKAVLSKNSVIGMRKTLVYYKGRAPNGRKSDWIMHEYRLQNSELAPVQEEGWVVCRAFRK
The following applies: protein: recombinant; tags: GST; chain copies: 2; dsDNA, one strand shown. The essentials:
as §1

The next experiment has as its target GST-WRKY1(266-371) (Arabidopsis thaliana, UniProt Q9SI37 266-371). The note with it: protein: recombinant; tags: GST; dsDNA, one strand shown. The essentials:
as §1

A further experiment addresses T11, GST-NTL8 NAC domain (Arabidopsis thaliana, UniProt Q9XIN7 14-156).
T11 sequence: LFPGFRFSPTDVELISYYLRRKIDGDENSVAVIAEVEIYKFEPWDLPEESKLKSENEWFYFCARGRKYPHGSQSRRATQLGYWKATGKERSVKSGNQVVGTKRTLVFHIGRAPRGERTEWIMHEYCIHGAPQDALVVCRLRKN
The following applies: protein: recombinant; tags: GST; chain copies: 2; dsDNA, one strand shown. The essentials:
as §1

GST-WRKY1(266-371), sequence (Q9SI37 266-371): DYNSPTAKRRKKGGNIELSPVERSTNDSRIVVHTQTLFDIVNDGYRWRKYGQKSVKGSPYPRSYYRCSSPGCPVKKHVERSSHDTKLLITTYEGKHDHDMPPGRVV
GST-NTL6(1-168), sequence (Q9SCK6 1-168): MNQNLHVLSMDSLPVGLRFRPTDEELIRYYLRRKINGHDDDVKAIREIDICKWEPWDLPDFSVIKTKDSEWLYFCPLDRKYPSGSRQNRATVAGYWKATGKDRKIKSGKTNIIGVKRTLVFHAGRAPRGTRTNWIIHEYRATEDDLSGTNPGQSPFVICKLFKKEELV

ACGTCAAA: the binding signal is 0.333 E-score in the experiment with GST-ANAC092(1-176); 0.0817 E-score with GST-NTL6(1-168); 0.262 E-score with GST-ANAC019 NAC domain; 0.245 E-score with GST-ANAC055(1-171); 0.176 E-score with GST-ATAF1 NAC domain; 0.372 E-score in [1]. The binding signal was determined as 0.194 E-score with GST-NAP(1-166); 0.261 E-score with GST-NST2(1-184); 0.361 E-score with GST-SND1(1-203); 0.252 E-score with GST-VND3 NAC domain; 0.25 E-score with GST-VND7 NAC domain; 0.421 E-score with GST-WRKY1(266-371).
Turning to TGAAGAAA, the binding signal was determined as 0.188 E-score in the experiment with GST-ANAC092(1-176); 0.339 E-score with GST-NTL6(1-168); 0.151 E-score with GST-ANAC019 NAC domain; 0.114 E-score with GST-ANAC055(1-171); 0.129 E-score with GST-ATAF1 NAC domain; 0.0672 E-score in [1]. Moreover, the binding signal was found to be 0.0893 E-score in the experiment with GST-NAP(1-166); 0.241 E-score in the experiment with GST-NST2(1-184); 0.45 E-score in the experiment with GST-NTL8 NAC domain; 0.152 E-score with GST-SND1(1-203); 0.121 E-score with GST-VND3 NAC domain; 0.215 E-score in the experiment with GST-VND7 NAC domain. The binding signal with GST-WRKY1(266-371) worked out at 0.211 E-score.
For ATTACGTA, the binding signal with GST-ANAC092(1-176) came to 0.459 E-score; with GST-NTL6(1-168) it was 0.201 E-score; with GST-ANAC019 NAC domain, 0.474 E-score; with GST-ANAC055(1-171), 0.438 E-score; in the experiment with GST-ATAF1 NAC domain it was 0.404 E-score; in experiment [1], 0.449 E-score. Moreover, the binding signal worked out at 0.47 E-score in the experiment with GST-NAP(1-166); 0.331 E-score with GST-NST2(1-184); 0.134 E-score with GST-NTL8 NAC domain; 0.44 E-score in the experiment with GST-SND1(1-203); 0.468 E-score in the experiment with GST-VND3 NAC domain; 0.458 E-score with GST-VND7 NAC domain. Also, in the experiment with GST-WRKY1(266-371), the binding signal stood at 0.0642 E-score.
In the case of AAAAGTCA, the binding signal in the experiment with GST-ANAC092(1-176) came to 0.142 E-score; with GST-NTL6(1-168), 0.1 E-score; in the experiment with GST-ANAC019 NAC domain it was 0.185 E-score; with GST-ANAC055(1-171), 0.157 E-score; with GST-ATAF1 NAC domain, 0.241 E-score; in [1] it was 0.241 E-score. Further, the binding signal in the experiment with GST-NAP(1-166) turned out to be 0.08 E-score; with GST-NST2(1-184), 0.274 E-score; in the experiment with GST-NTL8 NAC domain, 0.128 E-score; with GST-SND1(1-203) it was 0.257 E-score; in the experiment with GST-VND3 NAC domain it was 0.13 E-score; with GST-VND7 NAC domain, 0.122 E-score. Besides, in the experiment with GST-WRKY1(266-371), the binding signal came out at 0.461 E-score.
Take TCACGCAA: the binding signal in the experiment with GST-ANAC092(1-176) amounted to 0.488 E-score; in the experiment with GST-NTL6(1-168), 0.0728 E-score; with GST-ANAC019 NAC domain it was 0.467 E-score; in the experiment with GST-ANAC055(1-171) it was 0.398 E-score; in the experiment with GST-ATAF1 NAC domain it was 0.336 E-score; in [1], 0.488 E-score. Further, the binding signal amounted to 0.433 E-score with GST-NAP(1-166); 0.396 E-score with GST-NST2(1-184); 0.177 E-score with GST-NTL8 NAC domain; 0.473 E-score with GST-SND1(1-203); 0.448 E-score with GST-VND3 NAC domain; 0.462 E-score with GST-VND7 NAC domain. Besides, in the experiment with GST-WRKY1(266-371), the binding signal amounted to 0.0966 E-score.
Regarding ACGTAAAG, the binding signal was found to be 0.402 E-score with GST-ANAC092(1-176); 0.0957 E-score with GST-NTL6(1-168); 0.367 E-score with GST-ANAC019 NAC domain; 0.317 E-score with GST-ANAC055(1-171); 0.301 E-score with GST-ATAF1 NAC domain; 0.421 E-score in experiment [1]. Further, the binding signal was determined as 0.255 E-score with GST-NAP(1-166); 0.319 E-score with GST-NST2(1-184); 0.0757 E-score with GST-NTL8 NAC domain; 0.41 E-score in the experiment with GST-SND1(1-203); 0.359 E-score with GST-VND3 NAC domain; 0.283 E-score with GST-VND7 NAC domain. The binding signal with GST-WRKY1(266-371) turned out to be 0.103 E-score.
